KCNH2 3.1 inh: blocks the human KCNH2 3.1 channel isoform; activity change, % (tested at about 1.8 µM); 0.95% of 340,000 active; U2OS KCNH2 3.1, thallium flux FluxOr; active compounds read low; AID 720553;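 active = maximum activity change below -70%; inconclusive = maximum activity change from -70% to -50%; inactive = maximum activity change above -50%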;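 note: thallium influx rate constant from kinetic fluorescence after stimulation buffer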
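Thallium flux via FluxOr fluorescence (Red40 quencher, 45 min loading) in U2OS cells virally expressing the KCNH2 3.1 isoform (1.77 x 10^8 /mL virus, overnight at 37 C). Rate constants from 2-min kinetic reads post-stimulation, normalised to positive and negative controls.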
hERG WT inh: blocks the wildtype human KCNH2 potassium channel. AID 720551. Q12809. U2OS, BacMam KCNH2, thallium flux FluxOr; active compounds read low. 0.37% of 340,000 active. activity change, % at 1.84 µM;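 active = maximum activity change below -70%; inconclusive = maximum activity change between -70% and -50%; inactive = maximum activity change above -50%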
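U2OS cells transduced with wild-type KCNH2 virus are loaded with FluxOr dye for 45 min, and thallium flux is measured in kinetic reads before and after stimulation buffer. Rate constants are normalized to DMSO controls.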
IDH1 R132H inh: blocks human mutant IDH1 R132H enzyme; O75874; 0.093% of 390,000 active; Potency, µM (top dose mostly 76.6 µM), actives largely listed as inhibitors; IDH1-R132H enzyme, NADPH consumption, diaphorase/resazurin fluorescence; note: nearly all actives have a fitted effect of over 65% in size
Target sequence (O75874 whole entry R132H, stated change not applied): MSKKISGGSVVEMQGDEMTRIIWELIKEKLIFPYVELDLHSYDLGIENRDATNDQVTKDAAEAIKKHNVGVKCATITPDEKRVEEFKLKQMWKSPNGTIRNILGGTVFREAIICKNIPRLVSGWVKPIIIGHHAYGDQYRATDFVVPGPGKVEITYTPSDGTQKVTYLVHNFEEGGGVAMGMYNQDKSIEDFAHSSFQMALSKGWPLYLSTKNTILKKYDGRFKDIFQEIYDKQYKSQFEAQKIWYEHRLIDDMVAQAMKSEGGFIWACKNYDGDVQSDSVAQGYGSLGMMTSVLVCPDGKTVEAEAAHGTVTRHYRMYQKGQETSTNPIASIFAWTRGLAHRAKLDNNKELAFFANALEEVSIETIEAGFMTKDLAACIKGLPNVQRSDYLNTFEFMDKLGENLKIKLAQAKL
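IDH1-R132H (0.5 ug/mL) preincubated 30 min with compound, then NADPH (0.016 mM) and alpha-KG (2 mM) added; 80 min at RT, pH 7.5. Remaining NADPH coupled via diaphorase/resazurin to fluorescence (540/590 nm); concentration-response curves normalized to no-enzyme control.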
Apoferritin bind: candidate novel general anesthetic via apoferritin binding | P02791 | apoferritin/1-aminoanthracene competitive binding, fluorescence | Potency, µM (highest dose often 77.5 µM), actives largely listed as inhibitors | 0.074% of 350,000 active | AID 485281; note: nearly all actives have a fitted effect of over 20% in size
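10 uM apoferritin + 50% sat. 1-AMA, PBS; cpd 10 min RT; Ex380/Em535 endpoint; normalized to free probe vs complex; 4-param Hill fit; propofol titration as pos. ctrl.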
ASM inhibitor: inhibitors of human secretory acid sphingomyelinase; P17405; AID 504937; placental ASM, HMU-PC fluorogenic substrate, 60 min; Potency, µM (series often up to 57.5 µM), usual class: inhibitors; 0.006% of 340,000 active
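qHTS format. ASM enzyme prepared from human placenta hydrolyses the fluorogenic substrate HMU-PC0 (9 uM final) over 60 min at 37 °C after a 10 min compound preincubation.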
Resorufin autofl: interferes with resorufin fluorescence in IDH1 counter-screen. 750 tested, under 10 active. Resorufin detection reagent fluorescence interference, cell-free. shares compounds with IDH1 R132H inh. inhibition of signal, % at 51.2 µM
IDH1 WT: inhibits human wild-type IDH1, mutant selectivity check. shares compounds with IDH1 R132H inh. WT IDH1 enzyme, NADPH diaphorase/resazurin fluorescence. Potency, µM (top dose mostly 115 µM), hits mostly inhibitors. 9% of 750 active. AID 623995; note: nearly all actives have a fitted effect of over 55% in size
Target sequence (O75874 whole entry, looked up): as the sequence (O75874 whole entry R132H, stated change not applied) above, with H132R counted along it
mIDH1 confirm: mutant IDH1 (human) inhibition, confirmed. shares compounds with IDH1 R132H inh. IDH1 R132H enzyme, NADPH diaphorase/resazurin fluorescence. Potency, µM (top dose mostly 76.6 µM), hits mostly inhibitors. AID 624002. 83% of 750 active; note: nearly all actives have a fitted effect of over 50% in size
A number is an active result; i = inactive; ? = inconclusive; nt = no result given; [ ] = another dose, or the depositor's remark. Compounds with a hit are over-represented: about 1.2% of the library has one in this group of screens. Unless noted, calls come from the whole dose curve; as a rule, active = well fitted curve in the direction sought with a large enough effect; inconclusive = small, poorly fitted or top-dose-only effect, or another doubt; inactive = no such curve, though single readings can be large; an effect the other way counts as inactive or inconclusive.

SMILES | KCNH2 3.1 inh | hERG WT inh | IDH1 R132H inh | Apoferritin bind | ASM inhibitor | Resorufin autofl | IDH1 WT | mIDH1 confirm
O=C(CCl)N1CCN(S(=O)(=O)c2ccc3ccccc3c2)CC1 | i | i | 52µM | i | i | i | i | 20µM
CC(=O)c1ccc(NC(=O)c2sc3nc(N4CCOCC4)c4c(c3c2N)CCCC4)cc1 | i | i | ? | i | i | i | i | 6.3µM
Cc1cc(NC(=O)CCC(=O)N(c2ccccc2)C(C(=O)NC2CCCC2)c2ccccc2C)no1 (centres undefined) | i | i | 37µM | i | i | i | i | 13µM
C/C(=C\COc1c2ccoc2cc2oc(=O)ccc12)CCC(O)C(C)(C)O (centres undefined) | nt | nt | nt | i | nt | nt | nt | nt
CCCOc1ccc(C2c3c(-c4ccccc4O)n[nH]c3C(=O)N2Cc2ccncc2)cc1OCC (centres undefined) | nt | nt | ? | i | nt | i | ? | 44.7µM
COc1cc(OC)c(OC)cc1CN1CCc2nc(Nc3ccc4c(c3)OCCO4)ncc2C1 | nt | nt | i | i | nt | nt | nt | nt
COc1ccc(OC)c(N(C(=O)c2snc(C(N)=O)c2N)C(C(=O)NCc2ccccc2)c2ccc(O)cc2)c1 (centres undefined) | i | i | ? | i | i | i | i | 22µM
COc1ccc(CN2C(=O)C(C)N(C(=O)c3c(F)cccc3F)c3ccccc32)cc1 (centres undefined) | i | i | i | i | i | nt | nt | nt
COc1ccc(N(C(=O)c2snc(C(N)=O)c2N)C(C(=O)NCc2ccccc2)c2ccc(O)cc2)cc1 (centres undefined) | i | i | i | i | i | nt | nt | nt
CCOc1ccccc1-c1nnc2n1N=C(c1cc(OC)cc(OC)c1)CS2 | nt | nt | nt | i | nt | nt | nt | nt
CCc1ccc(NC(=O)Cn2ccn(-c3ccc(OC)cc3)c(=O)c2=O)cc1 | nt | nt | i | i | nt | nt | nt | nt
COCCNC(=O)C1CCN(S(=O)(=O)c2ccc3c(c2)CCCN3C(C)=O)CC1 | nt | nt | i | i | nt | nt | nt | nt
CC(=O)c1cccc(NC(=O)c2ccc3nc(C(C)C)oc3c2)c1 | nt | nt | i | i | nt | nt | nt | nt
CCOc1cc(C2c3c(-c4ccccc4O)n[nH]c3C(=O)N2CCc2ccccc2)ccc1O (centres undefined) | nt | nt | ? | i | nt | i | i | ?
Cc1cccc2c1c1ccc3c(c1n2C)C(=O)C=CC3=O | i | i | 40µM | i | i | i | i | 25µM
C=CC[C@@H]1C=C[C@H](O/N=C(\C)CCN2CCc3nc(CC)c(CC)cc3C2)[C@H](CO)O1 | nt | nt | nt | i[15.3 µM] | nt | nt | nt | nt
Cc1nn(-c2ccccc2)c2c1C(c1ccc(O)c(O)c1)N1C(=N2)C(Nc2ccccc2)=Nc2ccccc21 (centres undefined) | i | i | 29.3µM | i | i | i | i | 39.8µM
Cc1noc(-c2ccc(N3CCC(C)CC3)c([N+](=O)[O-])c2)n1 | nt | nt | i | i | nt | nt | nt | nt
Cc1cc(NC(=O)CCC(=O)N(c2cccc(F)c2)C(C(=O)NC2CCCC2)c2ccccc2)no1 (centres undefined) | i | i | 46µM | i | i | i | i | 16µM
O=C(C(=O)c1ccc(O)c(O)c1)c1ccc(O)c(O)c1 | i | i | i | nt | i | nt | nt | nt
COc1ccccc1NC(=O)/C=C/c1cc([N+](=O)[O-])ccc1OC(F)F | i | i | i | i | i | nt | nt | nt
COc1cc(C2c3c(-c4ccc(C)cc4)n[nH]c3C(=O)N2c2ccc(F)cc2)ccc1O (centres undefined) | nt | nt | ? | i | nt | i | i | 25µM
Cc1ccc2sc(N(CCCN(C)C)C(=O)c3ccc(S(=O)(=O)N(C)Cc4ccccc4)cc3)nc2c1C | i | i | i | nt | ? | nt | nt | nt
